Results taken from PubChem BioAssay (Tox21).
Records with an inconclusive call do not appear. Calls of active or inactive are those of the source. Unless noted, calls follow the shape of the dose curve; as a rule, active = well fitted curve in the direction sought with a large enough effect in the repeat runs; inconclusive = weak or mixed curves; inactive = no such curve, though single readings can be large; an effect the other way counts as inactive or inconclusive.

What was measured:
[1] = qHTS assay to identify small molecule agonists of H2AX - cell viability counter screen (AID 1224847; calls by dose curve; also: nearly all actives have a fitted effect of over 30% in size; also: potency is read from the fitted curve at half-maximal effect)
Procedure, shortened: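 CHO-K1 wt, 1000 cells/well, o/n 37C; cpds 15 conc, 3 h 37C, 0.76% DMSO; CellTiter-Glo, 30 min RT, luminescence.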

[2] = qHTS assay to identify small molecule antagonists of the estrogen related receptor (ERR) signaling pathway from Tox21 library (AID 1224848); also: nearly all actives have a fitted effect of over 50% in size; also: potency is read from the fitted curve at half-maximal effect
Procedure, shortened: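 ERR cell line, 2,000 cells/well. 6 h settle, then compound (DMSO) added; 18 h at 37 C; ONE-Glo luminescence after 30 min RT.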

[3] = qHTS assay to identify small molecule agonists of the estrogen related receptor (ERR) signaling pathway from Tox21 library (AID 1224849; calls by dose curve; also: nearly all actives have a fitted effect of over 15% in size); conditions: ERR reporter cell line, ONE-Glo luciferase, 18 h; at 92.4 µM (top of the series) unless noted
Procedure, shortened: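 Quantitative HTS in agonist format: NTP ERR cell line, compounds transferred in DMSO after 6 h plating, 18 h incubation at 37 C, ONE-Glo luminescence endpoint.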

[4] = qHTS RealTime-Glo MT Cell Viability Assay in HepG2 cells - 24 hour (AID 1224867); also: nearly all actives have a fitted effect of over 50% in size
Procedure, shortened: (§1)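 qHTS, HepG2, 600 cells/well, RealTime-Glo (NanoLuc + prosubstrate) added with cells; 5 h preincubation; DMSO compound addition; 37 C; luminescence at 0/8/16/24/32/40 h.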

[5] = A CellTox Green Cytotoxicity Assay to monitor cytotoxicity in HEK293 cells - 0 hour (AID 1224869); also: nearly all actives have a fitted effect of over 50% in size
Procedure, shortened: (§2)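 Dead-cell fluorescence measured kinetically: asymmetric cyanine dye, HEK293, 600 cells/well, 5 h settle, 23 nL cpd/DMSO, 37 C, reads 0–40 h every 8 h.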

[6] = qHTS RealTime-Glo MT Cell Viability Assay in HepG2 cells - 40 hour (AID 1224870); also: nearly all actives have a fitted effect of over 50% in size; also: potency is read from the fitted curve at half-maximal effect
Procedure, shortened: (§3)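 Real-time viability: cells seeded at 600 per well together with NanoLuc and cell-permeant prosubstrate, compounds added after 5 h incubation. Luminescence tracked at 0, 8, 16, 24, 32 and 40 h of exposure.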

[7] = A CellTox Green Cytotoxicity Assay to monitor cytotoxicity in HEK293 cells - 40 hour (AID 1224871); also: nearly all actives have a fitted effect of over 45% in size; also: potency is read from the fitted curve at half-maximal effect
Procedure, shortened: as §2

[8] = qHTS RealTime-Glo MT Cell Viability Assay in HEK293 cells - 16 hour (AID 1224872); also: nearly all actives have a fitted effect of over 50% in size; also: potency is read from the fitted curve at half-maximal effect
Procedure, shortened: (§4)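 Assay medium contained NanoLuc luciferase plus cell-permeant prosubstrate, added with HEK293 cells at 600 cells/well. After 5 h at 37 C/5% CO2 compounds were added; plates stayed at 37 C for 40 h with serial luminescence reads.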

[9] = qHTS RealTime-Glo MT Cell Viability Assay in HepG2 cells - 8 hour (AID 1224873); also: nearly all actives have a fitted effect of over 55% in size
Procedure, shortened: as §3

[10] = A CellTox Green Cytotoxicity Assay to monitor cytotoxicity in HEK293 cells - 24 hour (AID 1224875); also: nearly all actives have a fitted effect of over 45% in size; also: potency is read from the fitted curve at half-maximal effect
Procedure, shortened: as §2

[11] = A CellTox Green Cytotoxicity Assay to monitor cytotoxicity in HepG2 cells - 16 hour (AID 1224876); also: nearly all actives have a fitted effect of over 45% in size; also: potency is read from the fitted curve at half-maximal effect
Procedure, shortened: (§5)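 First, HepG2 cells (600/well) mixed with reagent were plated; second, after 5 h at 37 C they received compounds via pintool; third, fluorescence was measured at 0 h through 40 h at 8 h intervals.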

[12] = qHTS RealTime-Glo MT Cell Viability Assay in HepG2 cells - 32 hour (AID 1224877); also: nearly all actives have a fitted effect of over 55% in size
Procedure, shortened: as §1

[13] = A CellTox Green Cytotoxicity Assay to monitor cytotoxicity in HepG2 cells - 24 hour (AID 1224878); also: nearly all actives have a fitted effect of over 45% in size; also: potency is read from the fitted curve at half-maximal effect
Procedure, shortened: as §5

[14] = A CellTox Green Cytotoxicity Assay to monitor cytotoxicity in HepG2 cells - 40 hour (AID 1224879); also: nearly all actives have a fitted effect of over 40% in size; also: potency is read from the fitted curve at half-maximal effect
Procedure, shortened: as §5

[15] = qHTS assay to identify small molecule agonists of the hypoxia (HIF-1) signaling pathway - cell viability counter screen (AID 1224844; calls by dose curve; also: nearly all actives have a fitted effect of over 50% in size; also: potency is read from the fitted curve at half-maximal effect)
Procedure, shortened: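 Viability counter screen: HRE-bla ME-180 cells plated 5 hrs before compound addition, treated 17 hrs at 37C and 5% CO2, then CellTiter-Glo added after the FRET reporter read; luminescence after 30 min.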

[16] = qHTS assay to identify small molecule agonists of the hypoxia (HIF-1) signaling pathway (AID 1224846; active = well fitted activation curve with a large enough effect in the signal ratio in the repeat runs, not every such curve was filed as active; the % refers to the signal ratio)
Procedure, shortened: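 Agonist mode reporter screen. ME-180 cells stably expressing bla under HRE control received test compounds in DMSO for 17 hrs (37C, 5% CO2), and beta-lactamase activity was then detected with the CCF4-AM FRET substrate.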

[17] = qHTS RealTime-Glo MT Cell Viability Assay in HEK293 cells - 32 hour (AID 1224868); also: nearly all actives have a fitted effect of over 50% in size; also: potency is read from the fitted curve at half-maximal effect
Procedure, shortened: as §4

[18] = qHTS RealTime-Glo MT Cell Viability Assay in HEK293 cells - 40 hour (AID 1224874); conditions: RealTime-Glo luminescence; max response: stronger effect = lower value; also: nearly all actives have a fitted effect of over 50% in size; also: potency is read from the fitted curve at half-maximal effect
Procedure, shortened: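 600 HEK293 cells per well, dispensed already mixed with RealTime-Glo MT reagents. Compound dosing came 5 h later. The same wells were read for luminescence at 0, 8, 16, 24, 32 and 40 h of exposure at 37 C.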

[19] = qHTS assay to identify small molecule agonists of H2AX (AID 1224845; active = well fitted activation curve with a large enough effect in the signal ratio in the repeat runs, not every such curve was filed as active; the % refers to the signal ratio)
Procedure, shortened: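 Phospho-H2AX Ser139 measured by HTRF (ex 320 nm; em 665 and 620 nm) after 24 hr antibody incubation. Compounds, 15 concentrations, 0.76% DMSO, were applied to CHO-K1 cells for 3hr at 37C before lysis.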
% is scaled to controls: 0 for no effect and ±100 for the full control effect.

CN1C(=O)C(O)N=C(c2ccccc2)c2cc(Cl)ccc21 (stereo unspecified)
inactive: Potency [1] | Potency [2] | activity change, positive = activation [3] -0.379% | Potency [4] | Potency [5] | Potency [6] | Potency [7] | Potency [8] | Potency [9] | Potency [10] | Potency [11] | Potency [12] | Potency [13] | Potency [14]

C[C@]12CC[C@H]3[C@@H](CCC4=CC(=O)CC[C@@H]43)[C@@H]1CC[C@@H]2OC(=O)CCC1CCCCC1
inactive: Potency [15] | outcome [16] | Potency [4] | Potency [17] | Potency [5] | Potency [6] | Potency [7] | Potency [8] | Potency [9] | max response [18] -18.6% | Potency [10] | Potency [11] | Potency [12] | Potency [13] | Potency [14]

C/C(=C\c1ccccc1)[N+](=O)[O-]
active: Potency [15] 38.9 µM | Potency [2] 24.3 µM | Potency [6] 21.9 µM | Potency [7] 9.77 µM | Potency [18] 11 µM
inactive: outcome [16] | activity change, positive = activation [3] -68.3% | Potency [5] | Potency [9] | Potency [10] | Potency [11]

Cc1ccc(-c2c(Cl)nc(C#N)n2S(=O)(=O)N(C)C)cc1
inactive: Potency [19] | outcome [16] | Potency [1] | Potency [4] | Potency [5] | Potency [7] | Potency [8] | Potency [9] | Potency [10] | Potency [11] | Potency [12] | Potency [13] | Potency [14]

COC(N)=O
inactive: outcome [16] | Potency [1] | Potency [4] | Potency [17] | Potency [5] | Potency [6] | Potency [7] | Potency [8] | Potency [9] | Potency [10] | Potency [11] | Potency [12] | Potency [13] | Potency [14]

COCCOCCO
active: activity change, positive = activation [3] 18.2%
inactive: Potency [2] | Potency [4] | Potency [17] | Potency [5] | Potency [6] | Potency [7] | Potency [8] | Potency [9] | Potency [10] | Potency [11] | Potency [13] | Potency [14]

O=C(CBr)c1ccccc1
inactive: Potency [15] | outcome [16] | Potency [1] | Potency [4] | Potency [17] | Potency [5] | Potency [7] | Potency [8] | Potency [9] | max response [18] 3.94% | Potency [10] | Potency [11] | Potency [13] | Potency [14]

C=CC[C@]1(O)CC[C@H]2[C@@H]3CCC4=CC(=O)CCC4=C3C=C[C@@]21C
active: Potency [1] 39.1 µM | Potency [17] 16.9 µM | Potency [8] 19 µM | Potency [18] 19 µM
inactive: activity change, positive = activation [3] -61.2% [at 42.5 µM] | Potency [5] | Potency [10] | Potency [11] | Potency [13] | Potency [14]

CN(C)c1ccc(N(C)C)cc1
inactive: Potency [15] | outcome [16] | Potency [4] | Potency [5] | Potency [6] | Potency [7] | Potency [8] | Potency [9] | Potency [10] | Potency [11] | Potency [13]

CN1[C@@H]2CC[C@H]1CC(OC(=O)c1cc(Cl)cc(Cl)c1)C2 (stereo partly specified)
active: Potency [11] 21.3 µM | Potency [13] 23.9 µM | Potency [14] 23.9 µM
inactive: Potency [15] | outcome [16] | Potency [1] | Potency [5] | Potency [6] | Potency [7] | Potency [8] | Potency [9] | Potency [10]

O=C(CBr)OCc1ccccc1
inactive: Potency [15] | outcome [16] | Potency [4] | Potency [17] | Potency [5] | Potency [6] | Potency [7] | Potency [9] | Potency [11] | Potency [12] | Potency [13] | Potency [14]

CC(O)(CS(=O)(=O)c1ccc(F)cc1)C(=O)Nc1ccc(C#N)c(C(F)(F)F)c1 (stereo unspecified)
inactive: Potency [15] | outcome [16] | activity change, positive = activation [3] -29.9% [at 42.5 µM] | Potency [5] | Potency [7] | Potency [11] | Potency [13]

CC1(C)[C@H](C=C(Cl)Cl)[C@@H]1C(=O)O[C@@H](C#N)c1cccc(Oc2ccccc2)c1
inactive: Potency [15] | outcome [16] | Potency [1] | Potency [4] | Potency [17] | Potency [5] | Potency [6] | Potency [7] | Potency [8] | Potency [9] | max response [18] 0.601% | Potency [10] | Potency [11] | Potency [12] | Potency [13] | Potency [14]

CCC(COC(=O)c1cc(OC)c(OC)c(OC)c1)(c1ccccc1)N(C)C (stereo unspecified)
active: Potency [8] 26.8 µM
inactive: Potency [15] | Potency [4] | Potency [5] | Potency [6] | Potency [7] | Potency [9] | Potency [10] | Potency [11] | Potency [12] | Potency [13] | Potency [14]

O=C(O)C1(c2ccc3c(c2)OC[C@H](Cc2ccc(-c4ccccc4)cc2)[C@H]3O)CCCC1
inactive: activity change, positive = activation [3] -42.3% | Potency [4] | Potency [5] | Potency [6] | Potency [9] | Potency [12]
active: Potency [15] 17.4 µM | Potency [1] 101 µM | Potency [2] 61.1 µM | Potency [7] 34.7 µM | Potency [10] 38.9 µM | Potency [14] 49 µM
